The text below walks through data of PubChem BioAssay AID463 (The Scripps Research Institute Molecular Screening Center, 2006).

Among all 56,000 compounds or so, about 710 (1.3%) were called active. The sample holds actives, similar compounds and a random draw of the others, so the mix is not that of the screen.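 How the source made its calls: active means inhibition above the mean inhibition of all tested compounds plus 3 SD (cut at about 28% in these data); inactive means the rest.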

The nature of the assay: Jurkat cell viability reduction – Jurkat E6.1, 60K MLSMR library, cytotoxicity control, primary screen (AID 463). The following applies: Jurkat E6.1 viability, ATP luminescence, 48 h; at 4 µM; stronger effect = higher value.
`CCNS(=O)(=O)c1ccc(NC(=O)Nc2cccc(OC)c2)cc1`: the inhibition was -3.7% (inactive).
Turning to `CCCc1[nH]nc2c1C(c1ccc(Br)s1)C(C#N)=C(N)O2` (centres undefined), the inhibition was 29.4% (active).
In the case of `C=C(C)COc1ccc(-c2n[nH]c(C)c2-c2ccccc2OC)c(O)c1`, the inhibition is 5.8% (inactive).
To `CC(=O)c1ccc(Oc2cc(C)nc(-n3nc(C)cc3C)n2)cc1` belongs 97.7% (active); to `CCc1nnc(NC(=O)C2CCCN2S(=O)(=O)c2ccccc2)s1` (centres undefined), 2.3% (inactive).
Turning to `CCC(=O)Nc1ccc(C(=O)Nc2ccc3c(c2)C(=O)N(CC2CCCO2)C3=O)cc1` (centres undefined), the inhibition is -3.3% (inactive).
To `CC(=O)N1CCN(C(=O)c2cccc(S(=O)(=O)Nc3ccc(C)cc3)c2)CC1` belongs -0.6% (inactive); to `O=C(Nc1ccccc1C(F)(F)F)c1cc(-c2ccc(O)cc2)on1`, 16.9% (inactive).
Regarding `CC(=O)Oc1cccc(N2C(=O)C3CC=C(Cl)CC3C2=O)c1` (centres undefined), the inhibition was -1.4% (inactive).
`NC(=O)c1ccsc1NC(=O)c1ccco1`: the inhibition was -2.4% (inactive).
To `CCc1nnc(NC(=O)c2ccc(S(=O)(=O)NC3CCCCC3)cc2)s1` belongs 27.4% (inactive).
As for `COc1ccc(C(c2nnnn2C2CCCCC2)N2CCN(c3ccccc3F)CC2)cc1` (centres undefined), the inhibition was -5.7% (inactive).
Turning to `Cc1cccc(NC(=O)c2ccccc2NC(=O)C(C)(C)C)n1`, the inhibition is 2.6% (inactive).
As for `O=C(CN1CCN(S(=O)(=O)c2ccc(F)cc2)CC1)Nc1ccccc1F`, the inhibition was -6% (inactive).
To `CCOC(=O)C1CCN(C(c2cc3cc(C)cc(C)c3[nH]c2=O)c2nnnn2C2CCCCC2)CC1` (centres undefined) belongs -0.3% (inactive); to `CC1CCCN(Cc2nc3c(c(=O)n(C)c(=O)n3C)n2CC(=O)c2ccccc2)C1` (centres undefined), 4.9% (inactive).
On to `CCOC(=O)COc1ccc(Cl)cc1C1NC(=O)NC(C)=C1C(C)=O` (centres undefined), for which the inhibition was -2.2% (inactive).
In the case of `O=C(O)Cc1ccc(NC(=O)C2CCCCC2C(=O)O)cc1` (centres undefined), the inhibition is -4.1% (inactive).
Consider `CC1COC2C(O1)N(S(C)(=O)=O)CCN2S(C)(=O)=O` (centres undefined), for which the inhibition is -1.8% (inactive).
As for `Cc1ccc(S(=O)(=O)Nc2ccc3ncccc3c2)cc1`, the inhibition was 69.4% (active).
Take `COc1ccccc1-n1c(CNC(=O)c2ccccc2)nnc1SCC(=O)Nc1nnc(C)s1`: the inhibition is -6.1% (inactive).
To `Cc1nc(CNS(=O)(=O)c2cccnc2)cs1` belongs 2.3% (inactive); to `COc1ccc(CCN2C(=O)c3[nH]nc(-c4ccccc4O)c3C2c2ccc(C)cc2)cc1OC` (centres undefined), 11.1% (inactive).
Regarding `Cn1c(NC(=O)c2ccc3c(c2)OCO3)cc(=O)n(C)c1=O`, the inhibition was -10.9% (inactive).
On to `CC(C)C1N=C2c3ccccc3N=C(SCC(=O)c3ccc(O)c(O)c3)N2C1=O` (centres undefined), for which the inhibition was 50.8% (active).
Regarding `CCOC(=O)CSc1nnc(-c2cccc(Br)c2)o1`, the inhibition is -6.1% (inactive).
For the compound `CCOc1ccc(Nc2oc(Cc3ccccc3)nc2C#N)cc1`, the inhibition was -0.9% (inactive).
For the compound `O=C(CS(=O)(=O)c1cn(Cc2ccc(Cl)cc2)c2ccccc12)N1CCOCC1`, the inhibition was 5.9% (inactive).
Consider `Nc1c(C(=O)NCc2ccccc2)nnn1Cc1cccc(Cl)c1`, for which the inhibition was 83.8% (active).
To `C=CCn1c(CSc2nc3ccccc3s2)nnc1SCC(=O)NCc1ccco1` belongs 0.8% (inactive).
Turning to `COc1ccc(OCc2cccc(C(=O)N3CCCC3)c2)cc1`, the inhibition was -5.2% (inactive).
`CC1CN(c2cc(=O)n(-c3cccc(Br)c3)c(=O)[nH]2)CC(C)O1` (centres undefined): the inhibition is 1.2% (inactive).
Consider `CCCCNC(=O)CSc1nccn1Cc1ccccc1`, for which the inhibition was -7.9% (inactive).
To `Cc1ccccc1OCC(=O)Nc1ccc(N2CCN(C(=O)C(C)C)CC2)c(Cl)c1` belongs 30.2% (active); to `Cc1cc(NC(=O)CSCc2nc(-c3cccc(Cl)c3)oc2C)no1`, 0.8% (inactive); to `O=S(=O)(NCC1CCCO1)c1ccc2ccccc2c1` (centres undefined), -0.5% (inactive).
Regarding `COC(=O)CSC1=C(C#N)C(c2ccccc2OC)C(C(=O)OC)C(=O)N1` (centres undefined), the inhibition was 5.3% (inactive).
With `CN(C)S(=O)(=O)c1cccc(C(=O)Nc2cccnc2)c1`, the inhibition is -3% (inactive).
On to `CC(C)OCCCNc1ncnc2c1[nH]c1ccc(F)cc12`, for which the inhibition was 87.6% (active).
To `COC(=O)C1C(=O)c2c([nH]c(C(=O)OCCSC)c2C)CC1C` (centres undefined) belongs -3.9% (inactive).
To `COc1ccc(OC)c2c1sc(=NC(=O)CN1C(=O)CCC1=O)n2C` belongs 1.4% (inactive); to `Cc1cccc(-n2c(O)c(C=Nc3ccccc3N)c(=O)[nH]c2=O)c1`, 46.2% (active).
To `CCOC(=O)CNC(=O)CSc1nnnn1-c1cc(C)ccc1C` belongs -1.2% (inactive); to `Cn1c(=O)cc(SCC(=O)N2CCCC2)c2cc(Cl)ccc21`, 3.9% (inactive).
With `COC(=O)C(C)n1cnc2c(nnn2-c2cccc(Cl)c2)c1=O` (centres undefined), the inhibition was 6% (inactive).
`COc1ccc(OCC(=O)N2CCOCC2)cc1`: the inhibition was -4.3% (inactive).
In the case of `CN(Cc1ccccc1)C(=O)CCNC(=O)Cn1cnc2ccccc2c1=O`, the inhibition was 7.8% (inactive).
For `CC1CCN(C(=O)Cn2cc(C(=O)c3ccco3)c3ccccc32)CC1`, the inhibition is 2.8% (inactive).
Consider `O=C(Nc1cc(N2CCOCC2)ncn1)NC1(C(F)(F)F)Oc2ccc(Cl)cc2O1` (centres undefined), for which the inhibition is 72.6% (active).
Regarding `COc1ccccc1N1CCN(Cc2nnnn2CCc2ccccc2)CC1`, the inhibition was -5.1% (inactive).
For the compound `O=C(O)CCSc1nnc(-c2ccccc2)n1-c1ccccc1`, the inhibition was -2.8% (inactive).
Consider `CC1=NC2(CCCc3c2no[n+]3[O-])N(O)C1(C)C` (centres undefined), for which the inhibition is 12.1% (inactive).
With `Cc1cnc(C(=O)OCC(=O)Nc2ccc(Cl)cc2Cl)cn1`, the inhibition was 7.4% (inactive).
For `CCOc1ccc(-c2nnc(-c3ccco3)o2)cc1`, the inhibition is 8.6% (inactive).
To `O=C(Cn1cnc2c(cnn2-c2ccccc2)c1=O)NCc1ccccc1` belongs 35.9% (active).
On to `Cc1cccc(-n2c(N)c(C(=O)N3CCN(C)CC3)sc2=S)c1`, for which the inhibition was 2.6% (inactive).
`COc1ccc(S(=O)(=O)N2CCOCC2)cc1C(=O)Nc1nc2ccccc2s1`: the inhibition is -2.5% (inactive).
For the compound `CC(=O)Oc1ccc(C)cc1N1C(=O)c2ccc(C(=O)O)cc2C1=O`, the inhibition is -10.1% (inactive).
To `Cc1nc2ccc(NC(=O)N3CCC(c4ccccc4)C3)cc2nc1C` (centres undefined) belongs -3.3% (inactive); to `CCCC(NS(=O)(=O)c1ccc(OC)cc1)C(=O)O` (centres undefined), 0.8% (inactive); to `Cc1cc(C)n(-c2ccc(Cl)c(C(=O)O)n2)n1`, -4.6% (inactive).
With `COc1ccccc1CNC(=O)C1CCN(S(C)(=O)=O)CC1`, the inhibition was -5.6% (inactive).
On to `O=C1CCC(C(=O)Nc2ccc(OC(F)F)cc2)N1` (centres undefined), for which the inhibition is 0.7% (inactive).
For the compound `CCOC(=O)Cc1csc(NC(=O)CN(C)S(=O)(=O)c2ccc3c(c2)CCC(=O)N3)n1`, the inhibition is -0.9% (inactive).
